ELG1 repair inh: ELG1-dependent DNA repair inhibition; HEK293T ELG1-luciferase reporter, luminescence, 16 h; DNA damage induced by 5-fluorouridine; Potency, µM (highest dose often 46.1 µM), usual class: inhibitors; 330,000 tested, 2.3% active; also: nearly all actives have a fitted effect of over 55% in size
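DMSO vehicle served as the neutral condition. Each well held 2,000 cells given 5-fluorouridine plus compound; after 16 hr at 37 °C/5% CO2, ONE-Glo was added and luciferase measured 30 min later.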
KB-V1 MDR tox: kills drug-selected multidrug resistant KB-V1 cells. KB-V1 MDR cells viability, CellTiter-Glo, 72 h. Potency, µM (highest dose often 46.1 µM), actives largely listed as cytotoxic. 400,000 tested, 3.4% active. AID 1347076; also: nearly all actives have a fitted effect of over 60% in size
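Drug-selected KB-V1 cells, grown in DMEM lacking phenol red with 10% FBS, receive compound titrations; after three days at 37 degrees C, surviving cell ATP is quantified by CellTiter-Glo luminescence and responses normalized and curve-fitted.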
KB-3-1 tox: kills parental KB-3-1 adenocarcinoma cells. KB-3-1 viability, CellTiter-Glo ATP luminescence, 72 h. Potency, µM (top dose mostly 46.1 µM), most hits filed as cytotoxic. 400,000 tested, 1.4% active; also: nearly all actives have a fitted effect of over 60% in size
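Parental KB-3-1 adenocarcinoma cells in phenol-red-free DMEM with 10% FBS were pin-treated with compounds at several concentrations, incubated 72 h at 37 °C, and viability read by CellTiter-Glo luminescence; concentration-effect curves were fitted after normalization.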
MCF10A rerep: inducers of DNA re-replication in MCF 10A breast cells; Potency, µM (highest dose often 46.1 µM), hits mostly activators; MCF 10A DNA re-replication, Hoechst nuclear intensity, 48 h; 350,000 tested, 2.9% active; AID 624296; also: nearly all actives have a fitted effect of over 50% in size
SW480 rerep: inducers of DNA re-replication in SW480 colon cancer cells | SW480 DNA re-replication, Hoechst DNA content imaging, 48 h | 340,000 tested, 1.8% active | AID 624297 | Potency, µM (series often up to 46.1 µM), most hits filed as activators; also: nearly all actives have a fitted effect of over 55% in size
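Image-based read-out: total Hoechst fluorescence of nuclei (405 nm excitation, 500-530 nm emission), with hits raising the fraction of high-intensity nuclei. SW480 colon cells incubated 48 hr with compounds at 37 C.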
Large screens that a line does not name were inactive; ! = not active in a repeat. In the library only some 8.1% were active in any assay of this set; here they are far more common. Calls follow the shape of the dose curve; as a rule, active = well fitted curve in the direction sought with a large enough effect; inconclusive = small, poorly fitted or top-dose-only effect, or another doubt; inactive = no such curve, though single readings can be large; an effect the other way counts as inactive or inconclusive.

c1ccc2nc(N3CCCC3)c(N3CCCCC3)nc2c1	MCF10A rerep 20.6µM (no result: ELG1 repair inh)
COc1ccc(N(C(=O)Cc2cccs2)C(C(=O)NC2CCCC2)c2ccncc2)cc1 (stereo not given)	KB-V1 MDR tox inconclusive
O=[N+]([O-])c1ccc(Cl)cc1N/N=C/c1ccncc1	none
O=C(O)C1C(C(=O)Nc2ccc(Cl)cc2)C2C=CC1C21CC1 (stereo not given)	KB-V1 MDR tox 20.6µM, MCF10A rerep inconclusive
Cc1nc(CN2CCN(C(=O)c3ccc(C(C)(C)C)cc3)CC2)cs1	none
Cc1ccccc1C(=O)NC(C(=O)Nc1nc2c(s1)CCCC2)C(C)C (stereo not given)	ELG1 repair inh 21µM, MCF10A rerep inconclusive
O=C(CCn1c(=O)oc2ccccc21)Nc1nccs1	ELG1 repair inh inconclusive
COC(=O)Nc1ccc(S(=O)(=O)Nc2cccc3ccccc23)cc1	ELG1 repair inh inconclusive, KB-V1 MDR tox 14.6µM, KB-3-1 tox inconclusive, SW480 rerep inconclusive
CCCC(=O)Nc1nc(C)c(-c2csc(Nc3ccccc3OC)n2)s1	ELG1 repair inh 23.1µM
CC(=O)c1cccc(NC(=O)C2CCCN(S(=O)(=O)c3cccc4cccnc34)C2)c1 (stereo not given)	ELG1 repair inh 16µM, KB-V1 MDR tox inconclusive
Cc1cc(N/N=C/c2ccccc2O)c2ccccc2n1	KB-V1 MDR tox inconclusive, KB-3-1 tox 13µM, MCF10A rerep 11.6µM, SW480 rerep inconclusive
O=C(Cn1ccc(NC(=O)OCc2ccccc2)nc1=O)NCCc1ccccn1	KB-3-1 tox inconclusive
O=c1cnn([C@@H]2O[C@H](CO)[C@@H](O)[C@H]2O)c(=O)[nH]1	ELG1 repair inh inconclusive, KB-V1 MDR tox 4.1µM, KB-3-1 tox inconclusive
O=c1c2c(-c3cccs3)csc2ncn1/N=C/c1ccc(OC(F)F)cc1	KB-V1 MDR tox 15µM
CC(C)CCNc1ncnc2c1nnn2Cc1ccccc1Cl	KB-V1 MDR tox 13µM
CC[C@@]1(O)C(=O)OCc2c1cc1n(c2=O)Cc2cc3c(CN(C)C)c(O)ccc3nc2-1	KB-V1 MDR tox inconclusive, KB-3-1 tox inconclusive, SW480 rerep inconclusive (no result: ELG1 repair inh)
S=C1NC(c2cccs2)=CC(c2ccc(Br)cc2)N1 (stereo not given)	KB-V1 MDR tox inconclusive, MCF10A rerep inconclusive, SW480 rerep 20.6µM
O=C(CCNS(=O)(=O)c1cccs1)N1CCN(c2cccc(C(F)(F)F)c2)CC1	KB-V1 MDR tox 16µM
Cc1oc(-c2ccc(-c3ccccc3)cc2)nc1CN1CCN(CC(=O)N(C)C)CC1	ELG1 repair inh inconclusive
CC(C)Sc1nc2c(c(=O)[nH]c(=O)n2C)n1Cc1ccc(Cl)cc1	none
COc1ccc(C2=Nn3c(nnc3C3CCCCC3)SC2)cc1OC	ELG1 repair inh inconclusive
O=C1CC(c2ccc(Cl)cc2)Oc2ccc(Cl)cc21 (stereo not given)	MCF10A rerep inconclusive, SW480 rerep inconclusive (no result: ELG1 repair inh)
CN(C)CCCN1c2ccc3ccccc3c2Sc2cccc(Cl)c21	KB-V1 MDR tox 14.6µM, KB-3-1 tox inconclusive, MCF10A rerep inconclusive, SW480 rerep inconclusive (no result: ELG1 repair inh)
Cn1c(=O)c2c(ncn2CC(=O)N2CCCCCC2)n(C)c1=O	none
C=CCn1c(=O)c2c3c(sc2n2c(Nc4ccc(OC)cc4)nnc12)CCCC3	ELG1 repair inh 8.2µM, KB-V1 MDR tox inconclusive, KB-3-1 tox inconclusive
CCOC(=O)N1CCN(CC(=O)Nc2nc3ccccc3s2)CC1	KB-V1 MDR tox 11.6µM
COc1cc(-c2noc(C)c2/C=C/c2ccc(N)cc2)cc(OC)c1OC	KB-V1 MDR tox 0.58µM!, KB-3-1 tox 0.26µM!, MCF10A rerep inconclusive, SW480 rerep inconclusive
CC(=O)c1ccc(NC(=O)CCc2ccc(C)o2)cc1	none
Cc1ccc(-c2c(C#N)c(N)n(-c3ccccc3)c(=O)c2C#N)cc1	none
O=C(NNc1c2ccccc2nc2ccccc12)c1ccc(Cl)cc1	KB-3-1 tox inconclusive, SW480 rerep inconclusive
COc1ccc(/C=N/NC(=O)c2nc(-c3ccccc3)cc(-c3ccccc3)n2)cc1OC	ELG1 repair inh 4.1µM
C=CCn1c(SCC(=O)NNC(=S)Nc2ccccc2)nnc1-c1ccccc1	none
CCN(CC)CCNC(=O)c1cc2c(=O)n(C)c3ccccc3c2s1	ELG1 repair inh inconclusive, KB-V1 MDR tox inconclusive, MCF10A rerep 23µM, SW480 rerep inconclusive
Cc1ccc(C(=O)NCCc2cc3ccc(C)c(C)c3[nH]c2=O)cc1[N+](=O)[O-]	ELG1 repair inh inconclusive, KB-V1 MDR tox 4.11µM, SW480 rerep inconclusive
Cc1[nH]c2c(C)cccc2c1CCNS(=O)(=O)c1cccc([N+](=O)[O-])c1	KB-V1 MDR tox 23µM, KB-3-1 tox inconclusive
COc1ccc(CCN2C(=O)C3C4C=CC(C5CC45)C3C2=O)cc1OC (stereo not given)	KB-V1 MDR tox inconclusive
N#C/C(=C(/O)c1ccc2c(c1)OCO2)c1nc2cc(C(F)(F)F)ccc2s1	KB-V1 MDR tox inconclusive, KB-3-1 tox 15µM, SW480 rerep inconclusive
O=C(CN1CCN(S(=O)(=O)N2CCCCCC2)CC1)Nc1cc(Cl)ccc1Cl	ELG1 repair inh inconclusive
CCOC(=O)C1CCN(C(=O)c2cc3c(=O)n4ccccc4nc3s2)CC1	ELG1 repair inh inconclusive
Cc1ccc(C(C2=C(O)CC(C)(C)CC2=O)C2C(=O)CC(C)(C)CC2=O)s1 (stereo not given)	MCF10A rerep 23µM, SW480 rerep inconclusive
COc1cc(OC)cc(-c2cc3nc(C)c(CCC(=O)NCc4ccccc4)c(C)n3n2)c1	ELG1 repair inh 21µM, SW480 rerep inconclusive
CCc1cc(=O)oc2cc3occ(-c4ccc(OC)c(F)c4)c3cc12	KB-V1 MDR tox 1.6µM, KB-3-1 tox 18µM, MCF10A rerep 2.3µM, SW480 rerep inconclusive
NC(N)=N/N=C/c1ccc(OS(=O)(=O)c2ccccc2)cc1	ELG1 repair inh inconclusive, MCF10A rerep 18.4µM, SW480 rerep 5.8µM
CCOC(=O)C1=C(COc2ccc(C)cc2)NC(=O)NC1c1cc(C)ccc1C (stereo not given)	ELG1 repair inh inconclusive, KB-V1 MDR tox inconclusive, MCF10A rerep inconclusive
CCOC(=O)C1=C(N)Oc2cc(O)ccc2C1c1ccc(C)cc1 (stereo not given)	KB-V1 MDR tox inconclusive, MCF10A rerep inconclusive
Cc1cc(C(=O)NC(=S)Nc2ccccc2N2CCOCC2)ccc1[N+](=O)[O-]	ELG1 repair inh inconclusive, KB-3-1 tox inconclusive, MCF10A rerep inconclusive
CCOc1ccc(NC(=O)CC2C(=O)N(c3ccccc3)C(=O)N2CCc2ccc(OC)cc2)cc1 (stereo not given)	none (no result: ELG1 repair inh, MCF10A rerep, SW480 rerep)
COc1ccc(NC(=O)[C@@H]2CC=C[C@@H]3CCN(Cc4ccc(Cl)c(Cl)c4)C(=O)[C@@H]32)cc1	KB-V1 MDR tox 23.1µM!, KB-3-1 tox inconclusive, SW480 rerep inconclusive (no result: ELG1 repair inh)
